Records with an inconclusive call do not appear. Calls of active or inactive are those of the source. Rule for the calls: active = hit-call score of the fitted dose curve at least 0.9, where 1 is the maximum; inconclusive = response in the unintended direction; inactive = score below 0.9.
Columns and labels:
[1] = molecular target: mouse Cholecystokinin, CCK1 Receptor (CCKA), Cckar (gene 12425) (UniProt O08786); experiment: NVS_GPCR_mCCKAPeripheral: NovaScreen (NVS) G Protein-Coupled Receptor Assay for mouse Cholecystokinin, CCK1 Receptor (CCKA) (AID 2283285)
Method in brief: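 Chemicals were first screened in duplicate at 25 uM, with those meeting threshold (e.g., 30% inhibition) retested in singleton concentration series to 50 uM maximum. Binding of radioligand to mouse pancreatic membranes was read after 2 h by filtration and scintillation counting.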

[2] = molecular target: human Opioid Receptor Mu (Opiate Mu), OPRM1 (gene 4988) (UniProt P35372); experiment: NVS_GPCR_hOpiate_mu: NovaScreen (NVS) G Protein-Coupled Receptor Assay for human Opioid Receptor Mu (Opiate Mu) (AID 2283290);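 note: hits lower bound tracer signal versus DMSO meaning displacement of the ligand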
Method in brief: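 CHO-derived receptor protein, cell-free; radioligand displacement, filtration + scintillation counting, read at 2.5 h. DMSO = negative control/baseline. Primary: 25 uM single conc, duplicate; secondary: concentration series.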

[3] = molecular target: human Vasopressin 1A Receptor (V1A), AVPR1A (gene 552) (UniProt P37288); experiment: NVS_GPCR_hV1A: NovaScreen (NVS) G Protein-Coupled Receptor Assay for human Vasopressin 1A Receptor (V1A) (AID 2283284)
Method in brief: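 Single-concentration duplicate screen at 25 uM, with concentration-response follow-up (top 50 uM) for actives. The assay measured displacement of a radioligand from human platelet-derived receptor after 1.5 h, detected by filtration and scintillation counting.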

[4] = molecular target: human Neurokinin, NK2 Receptor, TACR2 (gene 6865) (UniProt P21452); experiment: NVS_GPCR_hNK2: NovaScreen (NVS) G Protein-Coupled Receptor Assay for human Neurokinin, NK2 Receptor (AID 2283278);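 note: actives reduce bound radioligand signal relative to DMSO baseline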
Method in brief: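 Filter-based scintillation counting measured radioligand bound to receptor extracted from CHO cells, 4 hours after compound addition. Chemicals screened first at 25 uM in duplicate, with actives retested in concentration series relative to DMSO.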

[5] = tested on: guinea pig Atrionatriuretic Peptide Receptor A (ANPA), gene 100135578; experiment: NVS_GPCR_gANPA: NovaScreen (NVS) G Protein-Coupled Receptor Assay for guinea pig Atrionatriuretic Peptide Receptor A (ANPA) (AID 2283291)
Method in brief: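 Displacement of specific radioligand from guinea pig cerebellum membranes was read by scintillation after 1 h. A duplicate single-point screen at 25 uM was followed by a concentration series up to 50 uM, analysed relative to DMSO.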

[6] = tested on: rabbit Platelet Activating Factor Receptor (PAF), gene 100354046; experiment: NVS_GPCR_rabPAF: NovaScreen (NVS) G Protein-Coupled Receptor Assay for rabbit Platelet Activating Factor Receptor (PAF) (AID 2283287)
Method in brief: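 Rabbit platelet membrane preparation; radioligand displacement read by filter-based scintillation counting 1 h after dosing, loss of signal versus DMSO. Primary screen in duplicate at 25 uM, actives followed up in concentration series.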

[7] = molecular target: rat Adrenergic, Alpha 1A Receptor (Adra1A), Adra1a (gene 29412) (UniProt P43140); experiment: NVS_GPCR_rAdra1A: NovaScreen (NVS) G Protein-Coupled Receptor Assay for rat Adrenergic, Alpha 1A Receptor (Adra1A) (AID 2283296)
Method in brief: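 Filter radiodetection after 1 h competitive binding on CEC-pretreated rat cortical membranes. Duplicate single-point screening at 25 uM; active chemicals retested across concentration series.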

[8] = tested on: rat Adrenergic, Alpha 1B Receptor (Adra1B), gene 24173; experiment: NVS_GPCR_rAdra1B: NovaScreen (NVS) G Protein-Coupled Receptor Assay for rat Adrenergic, Alpha 1B Receptor (Adra1B) (AID 2283297)
Method in brief: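 Filter-binding radioligand competition on membranes from rat liver, read after 1 h by scintillation counting. Single-concentration duplicate screen at 25 uM, followed by concentration-response on actives, normalised to DMSO.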

[9] = molecular target: rat Adrenergic, Alpha 1, Non-selective Receptor (Adra1), Adra1a (gene 29412) (UniProt P43140); experiment: NVS_GPCR_rAdra1_NonSelective: NovaScreen (NVS) G Protein-Coupled Receptor Assay for rat Adrenergic, Alpha 1, Non-selective Receptor (Adra1) (AID 2283289)
Method in brief: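 Chemicals first screened in duplicate at 25 uM, then actives tested in concentration series up to 50 uM. Binding measured as displacement of radioligand from rat forebrain membrane receptors, 1 h, filtration with scintillation readout; DMSO baseline.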

[10] = molecular target: human Neurotensin Receptor (NTS), NTSR1 (gene 4923) (UniProt P30989); experiment: NVS_GPCR_hNTS: NovaScreen (NVS) G Protein-Coupled Receptor Assay for human Neurotensin Receptor (NTS) (AID 2283279)
Method in brief: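 Compounds competed with a radiolabelled ligand for binding to CHO-derived human neurotensin receptor; bound signal counted after filtration, 1 h. Screened first at a single concentration of 25 uM in duplicate, then concentration series to 50 uM maximum for actives.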

[11] = molecular target: mouse Cholecystokinin, CCK2 Receptor (CCKB), Cckbr (gene 12426) (UniProt P56481); experiment: NVS_GPCR_mCKKBCentral: NovaScreen (NVS) G Protein-Coupled Receptor Assay for mouse Cholecystokinin, CCK2 Receptor (CCKB) (AID 2283293)
Method in brief: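 Mouse forebrain membrane preparation incubated 2 h with chemical and radioligand; bound radioactivity counted after filtration. Single-concentration duplicate screen at 25 uM, then concentration series to 50 uM max for hits, DMSO as baseline.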

[12] = molecular target: human Purinergic Receptor P2Y, P2RY1 (gene 5028) (UniProt P47900); experiment: NVS_GPCR_hPY2: NovaScreen (NVS) G Protein-Coupled Receptor Assay for human Purinergic Receptor P2Y (AID 2283281)
Method in brief: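 Filtration scintillation readout of radioligand displacement on U937 extract, measured 1 h post-dosing. Single 25 uM duplicate screen, then singleton concentration series to 50 uM for chemicals passing threshold; DMSO as baseline.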

[13] = molecular target: human Thromboxane A2 Receptor (TXA2), TBXA2R (gene 6915) (UniProt P21731); experiment: NVS_GPCR_hTXA2: NovaScreen (NVS) G Protein-Coupled Receptor Assay for human Thromboxane A2 Receptor (TXA2) (AID 2283282);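 note: actives reduce bound radioligand signal relative to DMSO baseline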
Method in brief: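 Screening ran at 25 uM in duplicate, with concentration series for confirmed actives. Each test measures radioligand binding to human platelet protein after 1 h, cell-free, using filter-based scintillation detection of signal loss relative to DMSO.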

[14] = molecular target: rat Serotonin, 5-Hydroxytryptamine Receptor 1 (5HT1), Non-Selective Binding, Htr1a (gene 24473) (UniProt P19327); experiment: NVS_GPCR_r5HT1_NonSelective: NovaScreen (NVS) G Protein-Coupled Receptor Assay for rat Serotonin, 5-Hydroxytryptamine Receptor 1 (5HT1), Non-Selective Binding (AID 2283286)
Method in brief: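 Binding of a radioligand to rat cortex membranes is read by filtration and scintillation counting after 1 h. Compounds were screened at 25 uM in duplicate. Actives were then titrated to a top of 50 uM. DMSO is the baseline.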

[15] = molecular target: guinea pig Bradykinin Receptor B2 (BK2), BDKRB2 (gene 100135486) (UniProt O70526); experiment: NVS_GPCR_gBK2: NovaScreen (NVS) G Protein-Coupled Receptor Assay for guinea pig Bradykinin Receptor B2 (BK2) (AID 2283292)
Method in brief: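 Guinea pig ileum membrane preparation incubated 1 h with radioligand and test chemical; bound counts measured after filtration. Primary duplicate screening at 25 uM, then singleton concentration series with a 50 uM top dose; DMSO as baseline.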

[16] = molecular target: rat Adrenergic Receptor, Alpha 2 (Adra2), Non-selective Binding, Adra2a (gene 25083) (UniProt P22909); experiment: NVS_GPCR_rAdra2_NonSelective: NovaScreen (NVS) G Protein-Coupled Receptor Assay for rat Adrenergic Receptor, Alpha 2 (Adra2), Non-selective Binding (AID 2283299)
Method in brief: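 Filter-based scintillation counting of radioligand binding to rat cortical membrane receptors, measured 1.25 hours post-dosing; loss of signal versus DMSO indicates displacement. Initial single-concentration duplicate at 25 uM, then concentration series.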

[17] = molecular target: rat Serotonin, 5-Hydroxytryptamine Receptor (5HT), Non-Selective Binding, Htr1a (gene 24473) (UniProt P19327); experiment: NVS_GPCR_r5HT_NonSelective: NovaScreen (NVS) G Protein-Coupled Receptor Assay for rat Serotonin, 5-Hydroxytryptamine Receptor (5HT), Non-Selective Binding (AID 2283295)
Method in brief: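 Rat cortex membrane preparation incubated 1 h with radioligand and test chemical; bound radioactivity counted after filtration. Screening began in duplicate at 25 uM with concentration-series follow-up; fitting relative to DMSO.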

[18] = molecular target: guinea pig Serotonin, 5-Hydroxytryptamine Receptor 4 (5HT4), HTR4 (gene 100135548) (UniProt O70528); experiment: NVS_GPCR_g5HT4: NovaScreen (NVS) G Protein-Coupled Receptor Assay for guinea pig Serotonin, 5-Hydroxytryptamine Receptor 4 (5HT4) (AID 2283294)
Method in brief: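 Compounds first screened in duplicate at 25 uM, actives followed up in concentration series. Binding measured as displacement of specific radioligand from guinea pig striatal membranes, 1 h, filter-based scintillation read-out versus DMSO baseline.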

Chain of rat Adrenergic, Alpha 1, Non-selective Receptor (Adra1), Adra1a (gene 29412) (P43140 whole entry, looked up): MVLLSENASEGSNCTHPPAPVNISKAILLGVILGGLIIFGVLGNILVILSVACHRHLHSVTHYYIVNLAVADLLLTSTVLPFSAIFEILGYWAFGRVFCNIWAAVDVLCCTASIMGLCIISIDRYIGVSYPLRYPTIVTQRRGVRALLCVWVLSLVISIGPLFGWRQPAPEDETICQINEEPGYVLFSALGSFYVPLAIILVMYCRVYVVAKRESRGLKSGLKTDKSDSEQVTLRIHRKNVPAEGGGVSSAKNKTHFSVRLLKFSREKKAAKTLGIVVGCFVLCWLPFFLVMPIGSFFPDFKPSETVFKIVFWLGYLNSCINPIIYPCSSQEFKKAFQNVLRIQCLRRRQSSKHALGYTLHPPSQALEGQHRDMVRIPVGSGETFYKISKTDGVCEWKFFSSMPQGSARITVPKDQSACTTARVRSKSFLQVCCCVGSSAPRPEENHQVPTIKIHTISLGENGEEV
Chain of mouse Cholecystokinin, CCK1 Receptor (CCKA), Cckar (gene 12425) (O08786 whole entry, looked up): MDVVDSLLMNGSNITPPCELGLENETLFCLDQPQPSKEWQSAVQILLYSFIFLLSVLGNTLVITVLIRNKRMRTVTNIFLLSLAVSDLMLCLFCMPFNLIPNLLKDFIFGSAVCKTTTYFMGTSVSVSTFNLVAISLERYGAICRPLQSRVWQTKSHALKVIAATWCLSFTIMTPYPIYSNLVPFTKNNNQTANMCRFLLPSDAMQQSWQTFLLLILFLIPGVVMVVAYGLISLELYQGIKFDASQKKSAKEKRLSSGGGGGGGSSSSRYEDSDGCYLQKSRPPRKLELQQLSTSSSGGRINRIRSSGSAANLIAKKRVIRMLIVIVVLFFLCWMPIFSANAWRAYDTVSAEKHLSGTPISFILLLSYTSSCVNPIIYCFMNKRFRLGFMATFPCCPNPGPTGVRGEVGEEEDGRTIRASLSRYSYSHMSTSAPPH
Chain of human Opioid Receptor Mu (Opiate Mu), OPRM1 (gene 4988) (P35372 whole entry, looked up): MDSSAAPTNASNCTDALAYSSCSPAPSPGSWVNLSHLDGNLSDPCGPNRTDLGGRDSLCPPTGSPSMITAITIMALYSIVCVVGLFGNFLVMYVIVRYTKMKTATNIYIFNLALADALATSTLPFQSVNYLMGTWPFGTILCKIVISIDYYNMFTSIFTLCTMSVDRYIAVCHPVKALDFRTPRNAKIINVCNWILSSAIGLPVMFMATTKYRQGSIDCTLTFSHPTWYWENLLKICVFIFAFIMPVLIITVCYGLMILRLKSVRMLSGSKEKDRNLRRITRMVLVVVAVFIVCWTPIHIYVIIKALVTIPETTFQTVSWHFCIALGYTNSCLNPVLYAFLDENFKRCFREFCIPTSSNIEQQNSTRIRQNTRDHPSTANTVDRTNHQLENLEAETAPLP
Chain of rat Serotonin, 5-Hydroxytryptamine Receptor 1 (5HT1), Non-Selective Binding, Htr1a (gene 24473) (P19327 whole entry, looked up): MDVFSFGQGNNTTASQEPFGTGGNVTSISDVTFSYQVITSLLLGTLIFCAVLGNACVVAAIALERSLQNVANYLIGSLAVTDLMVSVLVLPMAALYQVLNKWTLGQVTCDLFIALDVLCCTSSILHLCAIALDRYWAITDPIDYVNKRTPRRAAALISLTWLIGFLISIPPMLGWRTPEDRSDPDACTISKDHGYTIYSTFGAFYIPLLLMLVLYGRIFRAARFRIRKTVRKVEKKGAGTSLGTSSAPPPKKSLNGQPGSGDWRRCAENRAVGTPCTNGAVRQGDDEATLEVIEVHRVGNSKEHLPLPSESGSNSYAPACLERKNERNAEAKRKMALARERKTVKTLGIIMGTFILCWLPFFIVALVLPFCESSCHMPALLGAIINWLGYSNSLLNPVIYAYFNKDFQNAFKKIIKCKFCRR
Chain of human Neurotensin Receptor (NTS), NTSR1 (gene 4923) (P30989 whole entry, looked up): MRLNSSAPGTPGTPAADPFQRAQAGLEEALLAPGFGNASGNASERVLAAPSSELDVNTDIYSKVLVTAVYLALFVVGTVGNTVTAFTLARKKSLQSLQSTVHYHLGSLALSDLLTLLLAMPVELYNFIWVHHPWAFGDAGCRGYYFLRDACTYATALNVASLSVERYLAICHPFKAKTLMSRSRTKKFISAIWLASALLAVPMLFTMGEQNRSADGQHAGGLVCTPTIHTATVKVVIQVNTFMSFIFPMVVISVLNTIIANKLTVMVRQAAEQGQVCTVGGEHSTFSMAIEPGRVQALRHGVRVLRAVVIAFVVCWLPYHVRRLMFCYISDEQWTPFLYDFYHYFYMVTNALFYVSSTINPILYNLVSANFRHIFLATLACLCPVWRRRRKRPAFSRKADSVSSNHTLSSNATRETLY
Chain of human Thromboxane A2 Receptor (TXA2), TBXA2R (gene 6915) (P21731 whole entry, looked up): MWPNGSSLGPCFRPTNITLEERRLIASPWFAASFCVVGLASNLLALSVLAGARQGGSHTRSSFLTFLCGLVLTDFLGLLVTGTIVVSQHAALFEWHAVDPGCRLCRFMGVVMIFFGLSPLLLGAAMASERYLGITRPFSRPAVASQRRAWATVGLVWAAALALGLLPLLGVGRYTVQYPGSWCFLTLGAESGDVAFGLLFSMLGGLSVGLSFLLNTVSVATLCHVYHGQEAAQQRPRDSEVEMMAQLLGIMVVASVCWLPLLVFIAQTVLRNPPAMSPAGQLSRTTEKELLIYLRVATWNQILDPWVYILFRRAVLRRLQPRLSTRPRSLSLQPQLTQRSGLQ
Chain of human Vasopressin 1A Receptor (V1A), AVPR1A (gene 552) (P37288 whole entry, looked up): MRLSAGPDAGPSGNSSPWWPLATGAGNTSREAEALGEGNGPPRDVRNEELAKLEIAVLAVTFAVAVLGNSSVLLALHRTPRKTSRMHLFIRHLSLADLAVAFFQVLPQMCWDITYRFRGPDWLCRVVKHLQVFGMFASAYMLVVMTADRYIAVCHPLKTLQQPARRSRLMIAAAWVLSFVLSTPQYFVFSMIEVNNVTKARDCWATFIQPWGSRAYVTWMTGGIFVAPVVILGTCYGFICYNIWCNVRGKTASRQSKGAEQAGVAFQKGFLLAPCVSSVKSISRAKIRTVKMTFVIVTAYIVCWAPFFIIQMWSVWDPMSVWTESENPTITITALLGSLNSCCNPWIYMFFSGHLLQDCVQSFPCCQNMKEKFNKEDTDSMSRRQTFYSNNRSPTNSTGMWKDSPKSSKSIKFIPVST
Chain of human Neurokinin, NK2 Receptor, TACR2 (gene 6865) (P21452 whole entry, looked up): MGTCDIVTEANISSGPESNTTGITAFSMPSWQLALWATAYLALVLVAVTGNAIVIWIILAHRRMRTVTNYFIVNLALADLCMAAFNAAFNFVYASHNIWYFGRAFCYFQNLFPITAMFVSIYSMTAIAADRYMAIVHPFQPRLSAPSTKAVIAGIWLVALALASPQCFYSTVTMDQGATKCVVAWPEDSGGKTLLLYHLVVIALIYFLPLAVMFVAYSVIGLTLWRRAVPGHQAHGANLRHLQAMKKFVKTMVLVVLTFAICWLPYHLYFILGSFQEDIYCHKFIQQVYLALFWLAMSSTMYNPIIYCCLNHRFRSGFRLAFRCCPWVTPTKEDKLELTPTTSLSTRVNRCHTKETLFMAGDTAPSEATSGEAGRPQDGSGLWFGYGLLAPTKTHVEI
Chain of rat Serotonin, 5-Hydroxytryptamine Receptor (5HT), Non-Selective Binding, Htr1a (gene 24473) (P19327 whole entry, looked up): as the sequence (P19327 whole entry, looked up) above
Chain of rat Adrenergic, Alpha 1A Receptor (Adra1A), Adra1a (gene 29412) (P43140 whole entry, looked up): as the sequence (P43140 whole entry, looked up) above
Chain of guinea pig Serotonin, 5-Hydroxytryptamine Receptor 4 (5HT4), HTR4 (gene 100135548) (O70528 whole entry, looked up): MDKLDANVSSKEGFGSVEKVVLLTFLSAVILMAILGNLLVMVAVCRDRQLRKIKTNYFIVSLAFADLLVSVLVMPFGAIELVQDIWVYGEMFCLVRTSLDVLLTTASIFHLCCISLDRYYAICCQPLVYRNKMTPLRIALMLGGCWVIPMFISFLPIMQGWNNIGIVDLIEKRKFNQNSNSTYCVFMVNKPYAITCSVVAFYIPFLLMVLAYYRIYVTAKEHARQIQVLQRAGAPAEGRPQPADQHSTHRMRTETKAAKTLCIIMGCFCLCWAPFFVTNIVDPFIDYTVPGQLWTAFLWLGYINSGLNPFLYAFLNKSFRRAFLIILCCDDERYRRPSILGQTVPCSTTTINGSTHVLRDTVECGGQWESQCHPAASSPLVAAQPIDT

SMILES: CCCSP(=O)(OCC)Oc1ccc(Br)cc1Cl (stereo not drawn)
- outcome [1]: inactive
- AC50 [2]: 4.96 µM (active)

SMILES: CCC(=NOC/C=C/Cl)C1=C(O)CC(C2CCOCC2)CC1=O (stereo not drawn)
- outcome [3]: inactive

SMILES: CCc1cccc(CC)c1N(COC)C(=O)CCl
- outcome [4]: inactive
- AC50 [2]: 4.96 µM (active)
- outcome [5]: inactive

SMILES: C[Si](Cn1cncn1)(c1ccc(F)cc1)c1ccc(F)cc1
- AC50 [1]: 25 µM (active)
- AC50 [6]: 6.38 µM (active)
- AC50 [2]: 9.11 µM (active)
- AC50 [7]: 16.9 µM (active)
- AC50 [8]: 19.1 µM (active)

SMILES: CCOP(=S)(OCC)Oc1ccc2c(C)c(Cl)c(=O)oc2c1
- outcome [5]: inactive

SMILES: CC(C)=CC1C(C(=O)OCN2C(=O)C3=C(CCCC3)C2=O)C1(C)C (stereo not drawn)
- AC50 [6]: 7.72 µM (active)
- outcome [9]: inactive

SMILES: COP(=O)(OC)OC(Br)C(Cl)(Cl)Br (stereo not drawn)
- outcome [6]: inactive
- AC50 [2]: 8.83 µM (active)

SMILES: CCCCSP(=O)(SCCCC)SCCCC
- outcome [10]: inactive
- outcome [11]: inactive

SMILES: CN(C)[C@@H]1C(=O)C(C(N)=O)=C(O)[C@@]2(O)C(=O)C3=C(O)c4c(O)cccc4[C@@](C)(O)[C@H]3[C@H](O)[C@@H]12
- outcome [12]: inactive
- outcome [13]: inactive

SMILES: CCOP(=S)(OCC)OC(Cl)C(Cl)(Cl)Cl (stereo not drawn)
- outcome [9]: inactive

SMILES: CCOP(=S)(OCC)Oc1cc(C)nc(C(C)C)n1
- outcome [10]: inactive
- outcome [14]: inactive

SMILES: CCCCOC(=O)c1ccccc1C(=O)O
- outcome [9]: inactive

SMILES: S=C1NCCN1
- outcome [2]: inactive
- outcome [15]: inactive
- outcome [16]: inactive

SMILES: COc1cc(OC)nc(Sc2cccc(Cl)c2C(=O)O)n1
- AC50 [13]: 4.45 µM (active)
- outcome [17]: inactive

SMILES: CCC(=O)Nc1ccc(Cl)c(Cl)c1
- outcome [14]: inactive
- AC50 [18]: 9.91 µM (active)
- AC50 [17]: 34.6 µM (active)

SMILES: CCOP(=O)(OCC)Oc1cc(C)nc(C(C)C)n1
- outcome [14]: inactive

SMILES: COc1cccc(C(=O)NN(C(=O)c2cc(C)cc(C)c2)C(C)(C)C)c1C
- outcome [3]: inactive

SMILES: C#CCC1=C(C)C(OC(=O)C2C(C=C(C)C)C2(C)C)CC1=O (stereo not drawn)
- outcome [4]: inactive
- outcome [1]: inactive
- AC50 [6]: 10.9 µM (active)
- outcome [5]: inactive

Reference: PubChem BioAssay (EPA / NIEHS)
